What is called AC50 is the midpoint of the concentration-response curve, whichever way the signal moves.

Consider seven compounds from PubChem BioAssay (EPA / NIEHS).

Calls of active or inactive are those of the source. How the source made its calls: active means hit-call score of the fitted dose curve at least 0.9, where 1 is the maximum; inactive means score below 0.9.

Assay [1] in a line: ATG_CRE_CIS: Attagene CIS-FACTORIAL HepG2 Assay for human cAMP Responsive Element (CRE) binding protein 3 (AID 2282926). To be noted: HepG2 CRE cis-reporter, Attagene multiplexed mRNA; actives raise or lower the signal. The essentials: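 Multiplexed transcription-unit reporters transfected into HepG2; 24 h dosing; RT-PCR/capillary electrophoresis fluorescence read-out; bidirectional fit vs DMSO.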

For assay [2], the target named is CCAAT/enhancer-binding protein beta (Homo sapiens) (UniProt P17676). The experiment in a line: ATG_C_EBP_CIS: Attagene CIS-FACTORIAL HepG2 Assay for human CCAAT/Enhancer Binding Protein (C/EBP) beta (AID 2282927). The conditions noted are these: HepG2 Attagene cis-factorial transcription factor reporter; actives raise or lower the signal. The essentials:
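Endogenous C/EBPb-driven reporter transcripts measured in transfected human HepG2 cells at 24 h via RT-PCR and capillary electrophoresis of labelled fragments. Activity fitted in both directions relative to DMSO baseline.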

Assay [3] is described as follows: ATG_CMV_CIS: Attagene CIS-FACTORIAL HepG2 Assay for human CMV (Internal Marker) (AID 2282928).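 Further: endpoint acts as a background internal control marker rather than a target.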 To be noted: HepG2 CMV promoter reporter, transcription factor profiling; actives raise or lower the signal. The essentials: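 Cell system: HepG2, transiently transfected multiple reporter units under cis promoters. Exposure: 24 h. Detection: RT-PCR, FAM labeling, HpaI digestion, capillary electrophoresis. Analysis: bidirectional, DMSO baseline.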

A short description of assay [4]: ATG_DR4_LXR_CIS: Attagene CIS-FACTORIAL HepG2 Assay for human Liver X Receptor (LXR), DR4 submotif (AID 2282929). The conditions noted are these: HepG2 Attagene DR4 cis-reporter, mRNA transcription; actives raise or lower the signal. The essentials:
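Measures endogenous transcription factor activity via a DR4-driven reporter transcript in human HepG2 cells. Compounds incubated 24 h; mRNA quantified by RT-PCR and capillary electrophoresis, analysed as gain or loss of signal versus DMSO.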

Assay [5] in a line: ATG_AP_1_CIS: Attagene CIS-FACTORIAL HepG2 Assay for human Activator Protein 1 (AP-1) (AID 2282931). To be noted: HepG2 Attagene cis-factorial AP-1 reporter mRNA; actives raise or lower the signal. The essentials:
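Bidirectional concentration-response fitting against DMSO controls. Underlying signal: reporter mRNA from cis-promoter constructs in transiently transfected HepG2, measured after 24 h by RT-PCR and capillary electrophoresis.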

Assay [6] is described as follows: ATG_BRE_CIS: Attagene CIS-FACTORIAL HepG2 Assay for human Bone Morphogenetic Protein (BMP) Response Element (BRE) (AID 2282933). The conditions noted are these: HepG2 BMP response element reporter, Attagene transcription factor profiling; actives raise or lower the signal. The essentials: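 Read-out: reporter mRNA induction quantified by RT-PCR and capillary electrophoresis after 24 h chemical exposure of transfected HepG2 cells. Endogenous factor activity on the BMP response element; gain or loss fitted against DMSO baseline.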

A short description of assay [7]: ATG_E_Box_CIS: Attagene CIS-FACTORIAL HepG2 Assay for human Enhancer Box (E-box) (AID 2282936). The conditions noted are these: HepG2 E-box cis-reporter transcription, actives raise or lower the signal. The essentials:
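Cells: HepG2 (human liver), transient MRTU transfection. Exposure 24 h. RNA → oligo(dT) RT → PCR → 6-FAM label → HpaI → CE. Activity fitted both directions relative to DMSO.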

Assay [8] in a line: ATG_M_19_CIS: Attagene CIS-FACTORIAL HepG2 Assay for M19 Transcription Factor (Internal Marker) (AID 2282939). The conditions noted are these: HepG2 Attagene CIS-FACTORIAL M19 internal marker reporter; actives raise or lower the signal. The essentials: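 Readout: fluorescent reporter-transcript fragments by capillary electrophoresis after RT-PCR. Human HepG2 liver cells carried transfected MRTU constructs reporting endogenous transcription-factor activity; exposure 24 h. Gain or loss of signal fitted relative to DMSO.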

The nature of assay [9]: ATG_GATA_CIS: Attagene CIS-FACTORIAL HepG2 Assay for human GATA Binding Protein (AID 2282944). The conditions noted are these: HepG2 GATA cis-element reporter, Attagene multiplex mRNA; actives raise or lower the signal. The essentials:
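Read-out: fluorescent reporter mRNA fragments resolved by capillary electrophoresis after RT-PCR. Human liver HepG2 cells carried transiently transfected cis-regulated reporter constructs; chemicals incubated 24 h; gain or loss of signal fitted relative to DMSO.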

Assay [10] is described as follows: ATG_ISRE_CIS: Attagene CIS-FACTORIAL HepG2 Assay for human Interferon Regulatory Factor 1 (IRF1) binding to an Interferon-Stimulated Response Element (ISRE) (AID 2282948). The conditions noted are these: HepG2 ISRE cis-reporter (Attagene), mRNA transcription readout; actives raise or lower the signal. The essentials:
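Quantitation relies on labelled RT-PCR fragments separated by capillary electrophoresis. Human HepG2 cells bearing cis-promoter reporter constructs were treated 24 h; DMSO served as baseline for bidirectional fitting.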

A short description of assay [11]: ATG_M_32_CIS: Attagene CIS-FACTORIAL HepG2 Assay for M32 Transcription Factor (Internal Marker) (AID 2282949).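 Further: background control marker of the multiplexed CIS panel rather than a real target.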 The conditions noted are these: HepG2 Attagene cis-factorial M32 reporter, mRNA; actives raise or lower the signal. The essentials:
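Fluorescent capillary electrophoresis peaks of HpaI-digested, FAM-labelled RT-PCR reporter products give the signal. Source: transiently transfected human liver HepG2 cells, 24 h after chemical dosing; bidirectional fitting against DMSO.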

The nature of assay [12]: ATG_M_06_CIS: Attagene CIS-FACTORIAL HepG2 Assay for M06 Transcription Factor (Internal Marker) (AID 2282950). The conditions noted are these: HepG2 Attagene CIS-FACTORIAL M06 internal marker reporter; actives raise or lower the signal. The essentials: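 Terse: HepG2, transient MRTU transfection (FuGene 6), 24 h dosing; total RNA, oligo(dT) RT, PCR, FAM label, HpaI cut, capillary electrophoresis; bidirectional fit vs DMSO baseline; background-control endpoint.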

The nature of assay [13]: ATG_MRE_CIS: Attagene CIS-FACTORIAL HepG2 Assay for human Metal Responsive Element (MRE) (AID 2282954). To be noted: HepG2 MRE cis-reporter transcription, Attagene multiplex; actives raise or lower the signal. The essentials:
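Transient MRTU transfection of HepG2 (FuGene 6); 24 h dosing; total RNA → oligo(dT) RT, PCR, 6-FAM primer extension, HpaI cut, CE. Bidirectional fit vs DMSO.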

In assay [14] the target is Paired box protein Pax-6 (Homo sapiens) (UniProt P26367). Kind of assay: ATG_Pax6_CIS: Attagene CIS-FACTORIAL HepG2 Assay for human Paired Box 6 (PAX6) (AID 2282956). The conditions noted are these: HepG2 CIS-FACTORIAL PAX6 reporter transcription, RNA readout; actives raise or lower the signal. The essentials: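 After twenty-four hours of chemical exposure, transfected HepG2 cells are harvested for RNA. Cis-promoter reporter transcripts are amplified, fluorescently labelled and sized by capillary electrophoresis, with gain and loss of signal scored against DMSO.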
Sequence of Paired box protein Pax-6 (Homo sapiens) (P26367 whole entry, looked up): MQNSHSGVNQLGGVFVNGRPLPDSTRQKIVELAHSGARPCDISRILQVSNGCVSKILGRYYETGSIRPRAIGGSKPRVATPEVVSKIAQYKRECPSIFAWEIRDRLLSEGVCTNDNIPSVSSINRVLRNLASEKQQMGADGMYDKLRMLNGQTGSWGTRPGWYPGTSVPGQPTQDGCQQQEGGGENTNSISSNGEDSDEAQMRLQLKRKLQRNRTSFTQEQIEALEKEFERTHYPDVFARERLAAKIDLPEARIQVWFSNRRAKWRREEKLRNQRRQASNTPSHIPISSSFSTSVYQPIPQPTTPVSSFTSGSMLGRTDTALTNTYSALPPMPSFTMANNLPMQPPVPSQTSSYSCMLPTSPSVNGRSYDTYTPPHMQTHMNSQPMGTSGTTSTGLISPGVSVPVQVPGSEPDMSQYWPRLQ

The nature of assay [15]: ATG_PXRE_CIS: Attagene CIS-FACTORIAL HepG2 Assay for human Pregnane X Receptor Element (PXRE) (AID 2282957). The conditions noted are these: HepG2 Attagene CIS-FACTORIAL PXRE reporter, mRNA; actives raise or lower the signal. The essentials: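 Cells: HepG2, transiently transfected reporter units under cis promoter control. Exposure: 24 h. Detection: reporter mRNA via RT-PCR/CE fluorescence; bidirectional fitting, DMSO-referenced.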

A short description of assay [16]: ATG_Sox_CIS: Attagene CIS-FACTORIAL HepG2 Assay for human SRY-box transcription factor (SOX) (AID 2282960). To be noted: HepG2 Attagene cis-factorial SOX reporter, mRNA; actives raise or lower the signal. The essentials: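 After 24 h of chemical treatment, transfected HepG2 reporter cells are lysed for total RNA. Transcript levels come from RT-PCR with labelled primer extension and capillary electrophoresis, analysed bidirectionally versus DMSO.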

The target of assay [17] is Transcription factor Sp1 (Homo sapiens) (UniProt P08047). The experiment in a line: ATG_Sp1_CIS: Attagene CIS-FACTORIAL HepG2 Assay for human Specificity Protein 1 (Sp1) (AID 2282961). To be noted: HepG2 Sp1 cis-reporter transcription, actives raise or lower the signal. The essentials:
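Sp1-driven reporter mRNA, read as capillary electrophoresis fluorescence after RT-PCR, in transiently transfected HepG2 cells dosed for 24 h; signal change in either direction relative to DMSO.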

The nature of assay [18]: ATG_TA_CIS: Attagene CIS-FACTORIAL HepG2 Assay for human TA Basal Promoter (AID 2282964). To be noted: HepG2 Attagene CIS-factorial TA basal promoter reporter; actives raise or lower the signal. The essentials: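 Transfected HepG2, 24 h compound exposure; RNA → RT-PCR → FAM primer extension → HpaI cut → CE fluorescence. Gain/loss-of-signal fitted against DMSO negative control. Background-control readout.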

The nature of assay [19]: ATG_TCF_b_cat_CIS: Attagene CIS-FACTORIAL HepG2 Assay for human T-Cell-Factor with beta-catenin (TCF/b-cat) (AID 2282965). To be noted: HepG2 TCF/beta-catenin cis-reporter transcription, actives raise or lower the signal. The essentials:
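Endogenous TCF/LEF activity read as reporter transcript level via RT-PCR and capillary electrophoresis fluorescence in transfected HepG2, 24 h exposure; gain or loss of signal fitted against DMSO controls.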

A short description of assay [20]: ATG_TAL_CIS: Attagene CIS-FACTORIAL HepG2 Assay for human TAL Basal Promoter (AID 2282966).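 Further: background control endpoint measuring basal TAL promoter reporter mRNA not a specific factor.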 The conditions noted are these: HepG2 Attagene cis-factorial TAL promoter reporter; actives raise or lower the signal. The essentials: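 RT-PCR plus capillary electrophoresis quantifies reporter mRNA induction in transiently transfected HepG2 cells after 24 h chemical treatment. DMSO serves as negative control and baseline for bidirectional fitting.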

Sequence of CCAAT/enhancer-binding protein beta (Homo sapiens) (P17676 whole entry, looked up, the tested form may be a part): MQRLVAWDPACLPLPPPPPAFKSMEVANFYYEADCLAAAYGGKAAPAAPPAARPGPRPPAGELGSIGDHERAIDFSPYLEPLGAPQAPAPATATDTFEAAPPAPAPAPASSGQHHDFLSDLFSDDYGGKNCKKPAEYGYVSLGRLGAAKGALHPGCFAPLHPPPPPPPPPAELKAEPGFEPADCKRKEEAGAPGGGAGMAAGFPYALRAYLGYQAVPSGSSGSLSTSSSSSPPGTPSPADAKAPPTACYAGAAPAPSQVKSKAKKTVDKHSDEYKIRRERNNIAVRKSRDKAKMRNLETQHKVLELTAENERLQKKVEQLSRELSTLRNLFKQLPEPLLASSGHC
Sequence of Transcription factor Sp1 (Homo sapiens) (P08047 whole entry, looked up): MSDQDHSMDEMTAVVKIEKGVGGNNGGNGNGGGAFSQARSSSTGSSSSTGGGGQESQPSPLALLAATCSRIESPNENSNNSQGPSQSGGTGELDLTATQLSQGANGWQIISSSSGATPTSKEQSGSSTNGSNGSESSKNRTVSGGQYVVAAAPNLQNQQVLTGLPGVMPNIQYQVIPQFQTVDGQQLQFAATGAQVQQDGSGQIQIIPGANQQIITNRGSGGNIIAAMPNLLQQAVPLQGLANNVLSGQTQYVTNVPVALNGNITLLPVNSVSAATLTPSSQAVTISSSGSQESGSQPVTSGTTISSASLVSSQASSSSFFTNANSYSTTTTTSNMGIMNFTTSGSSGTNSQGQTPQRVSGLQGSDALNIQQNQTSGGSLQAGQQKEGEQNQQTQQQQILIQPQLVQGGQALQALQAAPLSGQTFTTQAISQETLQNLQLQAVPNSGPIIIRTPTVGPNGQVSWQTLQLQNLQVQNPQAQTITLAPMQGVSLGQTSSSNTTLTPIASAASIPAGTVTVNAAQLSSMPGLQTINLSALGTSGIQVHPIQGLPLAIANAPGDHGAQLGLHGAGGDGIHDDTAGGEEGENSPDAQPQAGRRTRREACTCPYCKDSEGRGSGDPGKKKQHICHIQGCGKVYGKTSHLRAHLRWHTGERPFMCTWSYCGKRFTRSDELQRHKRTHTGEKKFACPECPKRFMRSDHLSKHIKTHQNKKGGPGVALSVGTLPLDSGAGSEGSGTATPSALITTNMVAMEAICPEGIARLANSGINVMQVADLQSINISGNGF

With `CC1=C(CC(=O)O)c2cc(F)ccc2/C1=C\c1ccc(S(C)=O)cc1` (stereo not given), the outcome in [1], in [2], in assay [3], in [4], in [5] and in [6] was inactive. Further, the compound was classed as inactive in assay [8], in assay [9], in [11], in [12], in [13] and in assay [14]. Also, the compound was called inactive in assay [16], in assay [17], in [18], in assay [19] and in assay [20]. For the same compound, the AC50 in assay [7] was 43.4 µM (active); in assay [10], 44.9 µM (active); in assay [15] it was 5.37 µM (active).

Turning to `CC(C)CC(=O)O`, the compound was called inactive in assay [1], in assay [2], in assay [3], in assay [4], in assay [5] and in [6]. The outcome in assay [7], in assay [8], in [9], in [10], in assay [11] and in [12] was inactive. Moreover, the result in assay [13], in assay [14], in assay [15], in assay [16], in assay [17] and in assay [18] was inactive. The result in assay [19] and in assay [20] was inactive.

`CC(O)(P(=O)(O)O)P(=O)(O)O`: the result in assay [1], in [2], in assay [3], in assay [4], in assay [5] and in assay [6] was inactive. The outcome in [7], in assay [8], in [9], in [10], in [11] and in [12] was inactive. The call in assay [13], in assay [14], in assay [15], in [16], in assay [17] and in assay [18] was inactive. In addition, the result in assay [19] and in [20] was inactive.

In the case of `CCCC(=O)OC/C=C(\C)CCC=C(C)C`, the compound was classed as inactive in assay [1], in assay [2], in assay [3], in assay [4], in [5] and in assay [6]. Besides, the result in [7], in assay [8], in assay [9], in [10], in [11] and in [12] was inactive. For the same compound, the outcome in [13], in assay [14], in assay [16], in assay [17], in [18] and in [19] was inactive. Also, the result in assay [20] was inactive. In addition, in assay [15], the half-maximal activity concentration (AC50) was 22.7 µM (active).

In the case of `CCCCC(CC)COC(=O)CS` (stereo not given), the result in assay [1], in assay [2], in assay [3], in assay [4], in [5] and in [6] was inactive. Besides, the result in assay [7], in assay [8], in assay [9], in assay [10], in assay [11] and in assay [12] was inactive. For the same compound, the result in [13], in assay [14], in assay [16], in assay [17], in assay [18] and in assay [19] was inactive. In addition, the outcome in assay [20] was inactive. The AC50 in assay [15] was 13.1 µM (active).

`COC(=O)CCSCCC(=O)OC`: the result in assay [1], in assay [2], in [3], in assay [4], in assay [5] and in assay [6] was inactive. Also, the outcome in assay [7], in assay [8], in assay [9], in assay [10], in [11] and in assay [12] was inactive. In addition, the call in [13], in assay [14], in [15], in [16], in assay [17] and in assay [18] was inactive. Further, the compound was classed as inactive in assay [19] and in [20].

As to `CCCOCCC`, the call in assay [1], in assay [2], in assay [3], in assay [4], in assay [5] and in [6] was inactive. Also, the outcome in assay [7], in [8], in assay [9], in assay [10], in assay [11] and in [12] was inactive. The call in assay [13], in assay [14], in assay [15], in assay [16], in assay [17] and in assay [18] was inactive. Further, the compound was classed as inactive in [19] and in [20].
